An excerpt weighted towards active compounds, which were near 0.9% of everything screened.
PPARg SRC1 recr: PPARgamma-driven SRC-1 recruitment agonism; PPARgamma-SRC-1 coactivator recruitment biochemical assay; hit rate 0.41% among 200,000; activation, % at 8 µM; P37231; in the data active = activation above about 19%
SRC1 TRFRET art: TR-FRET artefact, counter-screen to PPARgamma/SRC-1 agonist assay; TR-FRET ratio at 8 µM; hit rate 0.34% among 99,000; AID 1051; TR-FRET detection artefact counter-screen, emission ratio; stronger effect = higher value; in the data active = TR-FRET ratio above about 2300
SRC3 TRFRET art: flags TR-FRET format artefacts in PPARgamma SRC-3 recruitment agonist screen; TR-FRET artefact counter-screen, PPARgamma/SRC-3 format; stronger effect = higher value; TR-FRET ratio at 8 µM; hit rate 0.39% among 99,000; in the data active = TR-FRET ratio above about 2000
PPARg SRC-3 ag: PPARgamma-driven SRC-3 recruitment agonism. biochemical PPARgamma/SRC-3 coactivator recruitment assay. activation, % at 8 µM. AID 731. hit rate 0.26% among 200,000. P37231; in the data active = activation above about 23%
SRC2 TRFRET art: TR-FRET artefact, counter-screen to PPARgamma/SRC-2 agonist assay. stronger effect = higher value. TR-FRET ratio at 8 µM. hit rate 0.4% among 200,000. AID 1049; in the data active = TR-FRET ratio above about 2000
PPARg SRC-2 ag: promotes SRC-2 coactivator recruitment by human PPARgamma | PPARgamma LBD-SRC-2 recruitment, biochemical | activation, % at 8 µM | hit rate 0.34% among 200,000
PPARg SRC2 ag: confirmation of agonists of SRC-2 recruitment by human PPARgamma. AID 1297. hit rate 52% among 790. biochemical SRC-2 recruitment by PPARgamma. shares compounds with PPARg SRC-3 ag. activation, % at 8 µM
PPARg SRC1 ag: human PPARgamma SRC-1 recruitment agonism, confirmation | shares compounds with PPARg SRC-3 ag | PPARgamma–SRC-1 coactivator recruitment biochemical assay | activation, % at 8 µM | hit rate 43% among 790 | AID 1300; in the data active = activation above about 20%
PPARg SRC3 ag: human PPARgamma SRC-3 recruitment agonism, confirmation | hit rate 29% among 790 | biochemical PPARgamma-SRC-3 coactivator recruitment, agonist mode | AID 1301 | activation, % at 8 µM | shares compounds with PPARg SRC-3 ag; in the data active = activation above about 24%
Target sequence (P37231 whole entry, looked up): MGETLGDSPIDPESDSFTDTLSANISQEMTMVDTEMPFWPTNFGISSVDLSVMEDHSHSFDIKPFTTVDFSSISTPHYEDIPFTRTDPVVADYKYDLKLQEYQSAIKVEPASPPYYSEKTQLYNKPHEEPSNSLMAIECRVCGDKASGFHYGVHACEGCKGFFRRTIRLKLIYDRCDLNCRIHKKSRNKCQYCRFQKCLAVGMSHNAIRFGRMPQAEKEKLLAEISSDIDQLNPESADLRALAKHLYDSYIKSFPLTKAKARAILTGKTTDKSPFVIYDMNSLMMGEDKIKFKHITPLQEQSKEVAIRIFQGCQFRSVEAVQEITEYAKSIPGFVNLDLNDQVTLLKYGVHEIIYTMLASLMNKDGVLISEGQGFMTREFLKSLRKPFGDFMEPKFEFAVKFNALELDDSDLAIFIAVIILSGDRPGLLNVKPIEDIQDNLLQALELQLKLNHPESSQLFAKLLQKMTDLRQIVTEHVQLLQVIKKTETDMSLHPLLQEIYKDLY
Target sequence (Q9Y6Q9 whole entry, looked up): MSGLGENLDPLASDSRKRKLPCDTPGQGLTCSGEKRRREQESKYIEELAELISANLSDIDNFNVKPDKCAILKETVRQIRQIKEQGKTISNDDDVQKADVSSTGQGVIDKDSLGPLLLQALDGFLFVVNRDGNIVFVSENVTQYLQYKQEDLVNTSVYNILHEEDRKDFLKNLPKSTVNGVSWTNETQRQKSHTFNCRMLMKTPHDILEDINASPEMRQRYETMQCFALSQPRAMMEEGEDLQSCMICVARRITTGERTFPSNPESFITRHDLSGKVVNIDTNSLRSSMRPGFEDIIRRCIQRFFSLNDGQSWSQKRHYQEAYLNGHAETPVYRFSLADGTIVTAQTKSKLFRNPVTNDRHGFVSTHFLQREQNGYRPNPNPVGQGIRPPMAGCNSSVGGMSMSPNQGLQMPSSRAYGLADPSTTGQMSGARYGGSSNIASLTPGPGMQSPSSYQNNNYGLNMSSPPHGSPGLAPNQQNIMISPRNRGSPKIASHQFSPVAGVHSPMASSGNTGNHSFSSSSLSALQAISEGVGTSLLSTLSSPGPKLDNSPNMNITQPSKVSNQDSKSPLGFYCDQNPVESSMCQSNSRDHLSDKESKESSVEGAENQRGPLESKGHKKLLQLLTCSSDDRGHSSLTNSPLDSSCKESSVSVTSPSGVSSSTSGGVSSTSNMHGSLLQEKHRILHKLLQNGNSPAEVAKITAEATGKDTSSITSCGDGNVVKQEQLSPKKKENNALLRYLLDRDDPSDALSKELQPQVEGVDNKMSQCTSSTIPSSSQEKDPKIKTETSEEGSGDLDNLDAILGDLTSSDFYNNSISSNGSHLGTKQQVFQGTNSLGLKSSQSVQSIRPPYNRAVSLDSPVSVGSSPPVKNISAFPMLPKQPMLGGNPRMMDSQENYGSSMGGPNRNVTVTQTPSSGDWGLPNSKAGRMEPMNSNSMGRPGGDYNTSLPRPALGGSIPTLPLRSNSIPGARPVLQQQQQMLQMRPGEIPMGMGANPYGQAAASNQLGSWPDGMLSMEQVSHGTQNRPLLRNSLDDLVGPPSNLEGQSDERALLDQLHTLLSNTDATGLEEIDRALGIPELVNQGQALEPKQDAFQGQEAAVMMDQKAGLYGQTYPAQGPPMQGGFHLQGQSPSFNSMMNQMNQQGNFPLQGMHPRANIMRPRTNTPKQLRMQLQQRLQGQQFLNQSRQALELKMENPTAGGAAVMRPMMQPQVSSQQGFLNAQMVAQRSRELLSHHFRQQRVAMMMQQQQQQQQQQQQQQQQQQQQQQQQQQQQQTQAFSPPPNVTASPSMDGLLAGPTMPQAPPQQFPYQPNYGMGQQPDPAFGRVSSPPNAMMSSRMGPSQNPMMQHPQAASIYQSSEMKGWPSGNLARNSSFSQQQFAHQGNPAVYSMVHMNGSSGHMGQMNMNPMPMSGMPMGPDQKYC
Each line names hits and unclear results; the compound was inactive in the other large screens (follow-up assays come after a bar, where shown). Rule as the data show it, unless noted: active = activation above about 22%; inactive = the rest.

CC(=O)Nc1ccc(Nc2nc(-c3ccccc3)nc3ccccc23)cc1	none
O=C(Nc1nc(-c2ccc(S(=O)(=O)N3CCCC3)cc2)cs1)c1cccs1	none (no result: SRC1 TRFRET art, SRC3 TRFRET art)
Cn1c(-c2ccco2)n[nH]c1=S	none
COc1cccc(CNC(=O)C(c2ccc(Cl)cc2)C(C)C)c1 (stereo unspecified)	none
Cc1nnc(N2C(=O)C(O)=C(C(=O)c3ccco3)C2c2ccc(F)cc2)s1 (stereo unspecified)	PPARg SRC1 recr 28, PPARg SRC-3 ag 49, SRC2 TRFRET art 2061, PPARg SRC-2 ag 38 (no result: SRC1 TRFRET art, SRC3 TRFRET art) | PPARg SRC2 ag 41 | PPARg SRC1 ag 32 | PPARg SRC3 ag 28
CC1N(C)c2cccc3cccc(c23)N1C	PPARg SRC-2 ag 25 (no result: SRC1 TRFRET art, SRC3 TRFRET art) | PPARg SRC2 ag 24 | PPARg SRC1 ag inactive | PPARg SRC3 ag inactive
CCOC(=O)c1c(N)sc(=S)c2c1CCC2	PPARg SRC1 recr 19, PPARg SRC-3 ag 34, SRC2 TRFRET art 2147, PPARg SRC-2 ag 27 (no result: SRC1 TRFRET art, SRC3 TRFRET art) | PPARg SRC2 ag inactive | PPARg SRC1 ag inactive | PPARg SRC3 ag inactive
O=C(O)CSc1ncnc2c1oc1ccccc12	PPARg SRC1 recr 19, PPARg SRC-2 ag 26 (no result: SRC1 TRFRET art, SRC3 TRFRET art) | PPARg SRC2 ag inactive | PPARg SRC1 ag inactive | PPARg SRC3 ag inactive
Cc1ccc(S(=O)(=O)NC(=O)COc2ccccc2C(N)=O)cc1	none (no result: SRC1 TRFRET art, SRC3 TRFRET art)
C/C(=N\NC(=O)c1ccc(O)cc1)c1ccc2c(c1)Nc1ccccc1S2	PPARg SRC-2 ag 27 | PPARg SRC2 ag inactive | PPARg SRC1 ag inactive | PPARg SRC3 ag inactive
Cc1ccc(/C=N/Nc2ccc3ccccc3n2)o1	PPARg SRC1 recr 22 | PPARg SRC2 ag inactive | PPARg SRC1 ag inactive | PPARg SRC3 ag inactive
O=c1c2ccccc2c(-c2n[nH]c(=S)o2)nn1Cc1ccccc1	PPARg SRC1 recr 23, SRC1 TRFRET art 2576, SRC3 TRFRET art 2375, SRC2 TRFRET art 2234, PPARg SRC-2 ag 28 | PPARg SRC2 ag 49 | PPARg SRC1 ag 42 | PPARg SRC3 ag 31
COc1cc(/C=C(\C#N)C(=O)Nc2ccccc2C(=O)O)cc(Cl)c1OC	PPARg SRC1 recr 31, PPARg SRC-3 ag 49 | PPARg SRC2 ag 33 | PPARg SRC1 ag 51 | PPARg SRC3 ag 46
O=C1C2C3C=CC(C3)C2C(=O)N1CCN1CCN(Cc2ccc([N+](=O)[O-])cc2)CC1 (stereo unspecified)	none
Cc1noc(C)c1S(=O)(=O)N(CC(=O)Nc1ccc2c(c1)OCO2)c1ccc(C(C)C)cc1	none (no result: SRC1 TRFRET art, SRC3 TRFRET art)
CCc1ccc(N2C(=O)CC(N(CC3CCCO3)C(=O)/C=C/C(=O)O)C2=O)cc1 (stereo unspecified)	none
Clc1ccccc1-c1nnc2sc(-c3ccc(Br)o3)nn12	none (no result: SRC1 TRFRET art, SRC3 TRFRET art)
S=c1[nH]nc(Cc2cccc3ccccc23)o1	none
COCCn1c(=NC(=O)c2cc(Cl)sc2Cl)sc2cc(S(N)(=O)=O)ccc21	none
Cc1cccc(-n2c(-c3ccco3)n[nH]c2=S)c1	PPARg SRC1 recr 25, SRC1 TRFRET art 2623, SRC3 TRFRET art 2283, PPARg SRC-3 ag 23, SRC2 TRFRET art 2124, PPARg SRC-2 ag 28 | PPARg SRC2 ag 35 | PPARg SRC1 ag 25 | PPARg SRC3 ag 26
O=C(COC(=O)c1cc(-c2cccc3ccccc23)nc2ccccc12)NC1CCS(=O)(=O)C1 (stereo unspecified)	none
N#Cc1c(-c2ccco2)nc(SCc2ccc(F)cc2)[nH]c1=O	PPARg SRC1 recr 20, PPARg SRC-3 ag 39, SRC2 TRFRET art 2187, PPARg SRC-2 ag 45 (no result: SRC1 TRFRET art, SRC3 TRFRET art) | PPARg SRC2 ag 24 | PPARg SRC1 ag inactive | PPARg SRC3 ag inactive
CC(=O)c1cc(NC(=O)c2ccc(Cl)cc2)c(=O)oc1/C=C/N(C)C	PPARg SRC1 recr 20 (no result: SRC1 TRFRET art, SRC3 TRFRET art) | PPARg SRC2 ag inactive | PPARg SRC1 ag inactive | PPARg SRC3 ag inactive
COC(=O)c1c(NC(=S)Nc2ccc(CC(=O)O)cc2)sc(C)c1C	PPARg SRC1 recr 22 | PPARg SRC2 ag 50 | PPARg SRC1 ag 36 | PPARg SRC3 ag 31
COC(=O)CNC(=O)CSc1nnc(C)c(=O)[nH]1	none
CCOc1ccc(CNC(=S)N/N=C/c2ccncc2)cc1	none
O=C(/C=C\c1ccc(-c2cccc([N+](=O)[O-])c2)o1)N1CCOCC1	none
CC(C)(C)c1ccc(OCCCC(=O)N2CCOCC2)cc1	none
Nc1ccc2c(c1)C(=O)C(=O)c1ccccc1-2	PPARg SRC1 recr 22, PPARg SRC-3 ag 29, PPARg SRC-2 ag 32 (no result: SRC1 TRFRET art, SRC3 TRFRET art) | PPARg SRC2 ag inactive | PPARg SRC1 ag 23 | PPARg SRC3 ag inactive
O=c1c(Br)c(Br)cnn1-c1ccccc1	PPARg SRC1 recr 38, SRC1 TRFRET art 2662, SRC3 TRFRET art 2406, PPARg SRC-3 ag 32, SRC2 TRFRET art 2405, PPARg SRC-2 ag 34 | PPARg SRC2 ag 29 | PPARg SRC1 ag inactive | PPARg SRC3 ag inactive
Cc1c(Cl)c(-c2n[nH]c(=S)n2-c2ccccc2)nn1C	SRC3 TRFRET art 2138, SRC2 TRFRET art 2128, PPARg SRC-2 ag 24 | PPARg SRC2 ag 25 | PPARg SRC1 ag inactive | PPARg SRC3 ag inactive
C(=Nc1cccc2c(N=Cc3ccco3)cccc12)c1ccco1	PPARg SRC1 recr 26, PPARg SRC-2 ag 22 | PPARg SRC2 ag inactive | PPARg SRC1 ag inactive | PPARg SRC3 ag inactive
Cc1cc(NC(=O)COc2ccc3oc4ccccc4c3c2)no1	PPARg SRC1 recr 27 (no result: SRC1 TRFRET art, SRC3 TRFRET art) | PPARg SRC2 ag inactive | PPARg SRC1 ag inactive | PPARg SRC3 ag inactive
CCOCc1nnc(NC(=O)c2cc(OC)c(OC)c(OC)c2)s1	none
COc1ccc2cc3[n+](cc2c1OC)CCc1cc2c(cc1-3)OCO2	PPARg SRC-2 ag 25 | PPARg SRC2 ag inactive | PPARg SRC1 ag inactive | PPARg SRC3 ag inactive
CC(C)N(Cc1ccccc1)C(=O)COC(=O)/C=C/c1cnc2ccccc2n1	none
CCCCC(CC)Cn1c(N)c(C#N)c2nc3ccccc3nc21 (stereo unspecified)	none (no result: SRC1 TRFRET art, SRC3 TRFRET art)
COC(=O)c1sc(S(=O)(=O)NC(C)C(=O)O)c(C(=O)OC)c1C (stereo unspecified)	none
Cc1c(Cl)c(-c2n[nH]c(=S)n2-c2ccc(F)cc2)nn1C	PPARg SRC1 recr 33, PPARg SRC-3 ag 48, SRC2 TRFRET art 2050, PPARg SRC-2 ag 31 (no result: SRC1 TRFRET art, SRC3 TRFRET art) | PPARg SRC2 ag 28 | PPARg SRC1 ag inactive | PPARg SRC3 ag inactive
COc1ccc(Cl)cc1-c1n[nH]c(=S)o1	PPARg SRC1 recr 57, PPARg SRC-3 ag 119, SRC2 TRFRET art 3750, PPARg SRC-2 ag 104 (no result: SRC1 TRFRET art, SRC3 TRFRET art) | PPARg SRC2 ag 72 | PPARg SRC1 ag 50 | PPARg SRC3 ag 49
